From PubChem BioAssay
HT1080NT lethal: qHTS for induction of synthetic lethality in tumor cells producing 2HG: qHTS for the HT-1080-NT fibrosarcoma cell line; 360,000 compounds, 1.6% hits; AID 686970, 2013; Potency, µM (doses to about 46.1 µM), for the others: at the top dose activity, negative = less viability, hits mostly cytotoxic; HT-1080-NT fibrosarcoma viability, CellTiter-Glo ATP luminescence, 48 h;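 note: NT is the 2HG producing partner of a matched IDH1 knockdown line; potency is the fitted concentration of half-maximal effect; 0% = DMSO-treated cells and -100% = media-only wells without cells; nearly all actives have a fitted effect of over 55% in size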
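Read-out is CellTiter-Glo luminescence after 10 minutes at room temperature, following 48 hours' compound treatment of HT-1080-NT cells (750 cells/well, RPMI, 5% FBS, 37 degrees C).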
HT1080 IDH1KD tx: qHTS for induction of synthetic lethality in tumor cells producing 2HG: qHTS for the HT-1080-IDH1KD cell line. HT-1080 IDH1 knockdown viability, ATP luminescence, 48 h. Potency, µM (top dose mostly 46.1 µM), without a hit: top-dose activity, negative = toxicity, hits mostly cytotoxic. 360,000 compounds, 2% hits. AID 686971, 2013;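 note: potency is the fitted concentration of half-maximal effect; 0% = DMSO wells and -100% = cell-free medium wells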
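After a 2 h attachment period, IDH1KD HT-1080 cells took pin-transferred compound for 48 h at 37 °C; ATP-based luminescence after 10 min room-temperature reagent incubation reported viability.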
TDP1 cell CPT: qHTS for Inhibitors of human tyrosyl-DNA phosphodiesterase 1 (TDP1): qHTS in cells in presence of CPT. Potency, µM (top dose mostly 46.2 µM), inactives show at the highest dose activity change, negative = growth inhibition, hits mostly inhibitors. chicken DT40 Tdp1-/-;hTDP1 cells + 20 nM CPT, ATP luminescence, 48 h. 420,000 compounds, 12% hits; note: potency is the fitted concentration of half-maximal effect; nearly all actives have a fitted effect of over 55% in size
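Chicken DT40 Tdp1-/- cells stably complemented with human TDP1 were seeded at 400 cells/well in medium containing 20 nM camptothecin, exposed to pin-transferred compounds, and grown at 37 °C for at least 48 hr. Viability was read as ATP luminescence.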
IL-1B inflam inh: qHTS for Inhibitors of Inflammasome Signaling: IL-1-beta AlphaLISA Primary Screen; AID 743279, 2014; activity change, % at 57.5 µM; 360,000 compounds, 4.7% hits; THP-1 LPS/ATP IL-1B secretion, AlphaLISA, 16 h; active compounds read low; in the data active = activity change below about -50%; inconclusive = mostly about -30% to -49%
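Secreted IL-1B measured by AlphaLISA bead assay after 16 h compound exposure of THP-1 cells; compounds (final up to 57.5 uM) added 1 h before LPS (250 ng/mL) and ATP (1.25 mM) stimulation; lower signal means less secretion.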
TDP1 cell noCPT: qHTS for Inhibitors of human tyrosyl-DNA phosphodiesterase 1 (TDP1): qHTS in cells in absence of CPT; DT40 Tdp1-/- hTDP1 cells, no CPT, ATP luminescence, 48 h; Potency, µM (doses to about 46.2 µM), without a hit: at the top dose activity change, negative = growth inhibition, hits mostly inhibitors; 420,000 compounds, 15% hits; note: potency is the fitted concentration of half-maximal effect; nearly all actives have a fitted effect of over 55% in size
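Chicken DT40 Tdp1-/- cells complemented with human TDP1, screened without camptothecin (DMSO vehicle only), 400 cells/well. Compounds pin-transferred, cells incubated at 37 °C for at least 48 hr. Growth read as ATP-dependent luminescence (CellTiter-Glo, 30 min at RT).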
Active calls of the source: *. In the library only some 19% were active in any assay of this set; here they are far more common. Unless noted, calls come from the whole dose curve; as a rule, active = well fitted curve in the direction sought with a large enough effect; inconclusive = small, poorly fitted or top-dose-only effect, or another doubt; inactive = no such curve, though single readings can be large; an effect the other way counts as inactive or inconclusive. Unless noted, % is set by controls: 0 for no effect and ±100 for the full control effect.

Screening CCOc1ccccc1N1Cc2ccccc2C1 returned HT1080NT lethal -3.3%, HT1080 IDH1KD tx 9.6%, TDP1 cell CPT inconclusive, IL-1B inflam inh 15.5 and TDP1 cell noCPT -21.8%.
`CCC(Sc1nc2ncccc2o1)C(=O)Nc1ccc(OC)c(OC)c1` (centres undefined) gave TDP1 cell CPT 4.6% and TDP1 cell noCPT -15.0%.
Screening Cc1ccc(CNC(=O)[C@H](C)N2C(=O)N3CCc4c([nH]c5ccccc45)[C@@]3(C)C2=O)cc1 returned HT1080NT lethal -0.2%, HT1080 IDH1KD tx -1.8%, TDP1 cell CPT inconclusive, IL-1B inflam inh 37.3 and TDP1 cell noCPT inconclusive.
`CCCSc1nc(N)c2c3c(sc2n1)CN(C)CC3` gave HT1080NT lethal -5.0%, HT1080 IDH1KD tx 1.0%, TDP1 cell CPT -25.8%, IL-1B inflam inh -17.3 and TDP1 cell noCPT 23.1µM*.
For CCCCCn1c(=O)c(C(=O)c2ccccc2)nc2ccccc21 the results were HT1080NT lethal 0.6%, HT1080 IDH1KD tx 3.4%, TDP1 cell CPT inconclusive, IL-1B inflam inh -7.7 and TDP1 cell noCPT 23.1µM*.
For COCCNC(=O)CN1C(=O)NC2(CCOc3ccccc32)C1=O (centres undefined) the results were HT1080NT lethal -1.4%, HT1080 IDH1KD tx -3.9%, TDP1 cell CPT -6.7%, IL-1B inflam inh -6.8 and TDP1 cell noCPT 0.2%.
Screening COc1cccc(C(=O)N/N=C/C(Br)=C/c2ccccc2)c1 returned HT1080NT lethal inconclusive, HT1080 IDH1KD tx 11.6µM*, TDP1 cell CPT 1.84µM*, IL-1B inflam inh -74.6* and TDP1 cell noCPT 2.91µM*.
For CC(C)(C)[C@H]1C=C(C(=O)NC2CC2)O[C@@H](OCc2ccc(CO)cc2)C1 the results were HT1080NT lethal -4.3%, HT1080 IDH1KD tx 2.9%, TDP1 cell CPT inconclusive, IL-1B inflam inh 19.6 and TDP1 cell noCPT inconclusive.
COc1cccc2sc3ccc(C#CC4(O)CCCCC4)cc3c(=O)c12 was read as HT1080NT lethal inconclusive, HT1080 IDH1KD tx -27.0%, TDP1 cell CPT inconclusive, IL-1B inflam inh -56.7* and TDP1 cell noCPT inconclusive.
`COc1cccc(NC(=O)CN2C(=O)NC3(CCCC3)C2=O)c1` gave HT1080NT lethal 2.3%, HT1080 IDH1KD tx 1.8%, TDP1 cell CPT 2.9%, IL-1B inflam inh 17.0 and TDP1 cell noCPT 5.8%.
For CC(C)CC1(C)NC(=O)N(CC(=O)Nc2ccc3c(c2)CCC3)C1=O (centres undefined) the results were HT1080NT lethal inconclusive, HT1080 IDH1KD tx -27.8%, TDP1 cell CPT inconclusive, IL-1B inflam inh 0.0 and TDP1 cell noCPT 25.9µM*.
For Oc1c(N=Nc2ccccc2)sc2ccccc12 the results were HT1080NT lethal -9.0%, HT1080 IDH1KD tx -7.6%, TDP1 cell CPT -17.6%, IL-1B inflam inh 0.1 and TDP1 cell noCPT -25.9%.
CC1=C(C(=O)OCc2ccccc2)C(c2cccc([N+](=O)[O-])c2)NC(=O)N1 (centres undefined) was read as HT1080NT lethal 6.7%, HT1080 IDH1KD tx -0.6%, TDP1 cell CPT inconclusive, IL-1B inflam inh -1.6 and TDP1 cell noCPT 18.4µM*.
CCN(c1ccccc1)S(=O)(=O)c1ccc(C(=O)N2CCN(c3ccccc3F)CC2)cc1 was read as HT1080NT lethal 0.3%, HT1080 IDH1KD tx 12.8%, TDP1 cell CPT inconclusive, IL-1B inflam inh -5.0 and TDP1 cell noCPT 20.6µM*.
`O=C(O)CSCC(=O)N1CCN(c2ncnc3scc(-c4ccccc4)c23)CC1` gave HT1080NT lethal 12.9%, HT1080 IDH1KD tx 0.0%, TDP1 cell CPT 0.6%, IL-1B inflam inh 15.8 and TDP1 cell noCPT 2.9%.
Screening CC(=O)N1CCN(c2ccc(S(C)(=O)=O)cc2[N+](=O)[O-])CC1 returned HT1080NT lethal 24.6%, HT1080 IDH1KD tx 15.3%, TDP1 cell CPT 15.7%, IL-1B inflam inh 6.1 and TDP1 cell noCPT 6.4%.
`CN(C)CCCNc1nc2cc(-c3ccn[nH]3)sc2c(=O)n1C` gave HT1080NT lethal 25.5%, HT1080 IDH1KD tx 3.9%, TDP1 cell CPT -1.3%, IL-1B inflam inh 23.9 and TDP1 cell noCPT -19.8%.
`O=C(Cc1cc(=O)[nH][nH]1)N/N=C/C=C/c1ccccc1` gave HT1080NT lethal -8.8%, HT1080 IDH1KD tx -9.2%, TDP1 cell CPT inconclusive, IL-1B inflam inh inconclusive and TDP1 cell noCPT 29.1µM*.
Screening CC1CCCCC12NC(=O)N(CC(=O)Nc1cccc(S(=O)(=O)N3CCCCC3)c1)C2=O (centres undefined) returned HT1080NT lethal -1.2%, HT1080 IDH1KD tx -2.1%, TDP1 cell CPT -21.5%, IL-1B inflam inh 6.5 and TDP1 cell noCPT -22.5%.
`O=C(NCC(F)(F)F)c1cc2c(c(-c3cccc(-c4ccccc4F)c3)n1)[C@@H](CCO)N(C(=O)CC1CC1)C2` gave HT1080NT lethal inconclusive, HT1080 IDH1KD tx 20.6µM*, TDP1 cell CPT inconclusive, IL-1B inflam inh inconclusive and TDP1 cell noCPT inconclusive.
Screening COc1ccc(CCCCCCOCc2ccccc2)cc1 returned HT1080NT lethal -5.2%, HT1080 IDH1KD tx 9.0%, TDP1 cell CPT -3.2%, IL-1B inflam inh 0.0 and TDP1 cell noCPT 15.3%.
Screening COc1ccc(C)cc1NC(=O)C1CCC(CNS(=O)(=O)c2ccc3c(c2)CCCC(=O)N3)CC1 (centres undefined) returned TDP1 cell CPT 9.2µM* and TDP1 cell noCPT 4.61µM*.
`CCCNC(=O)NCCc1c(C)[nH]c2ccccc12` gave HT1080NT lethal 1.0%, HT1080 IDH1KD tx 8.2%, TDP1 cell CPT 8.8%, IL-1B inflam inh 12.7 and TDP1 cell noCPT -7.0%.
For N#C/C(=C(/O)COc1ccc(Cl)cc1)c1nc2ccccc2s1 the results were HT1080NT lethal -9.2%, HT1080 IDH1KD tx -5.7%, TDP1 cell CPT inconclusive, IL-1B inflam inh 18.6 and TDP1 cell noCPT 9.2µM*.
COc1cccc(NC(=O)CSC2=Nc3ccccc3C3=NC(CC(=O)NCc4cccs4)C(=O)N23)c1 (centres undefined) was read as TDP1 cell CPT 10.3µM* and TDP1 cell noCPT inconclusive.
CN1C2CCC1/C(=C\c1ccccc1)C(=O)/C2=C\c1ccccc1 was read as HT1080NT lethal inconclusive, HT1080 IDH1KD tx inconclusive, TDP1 cell CPT 11.6µM*, IL-1B inflam inh -95.1* and TDP1 cell noCPT 6.51µM*.
Screening O=C(CN1C(=O)NC2(CCCC2)C1=O)OCc1ccc(Cl)c(Cl)c1 returned HT1080NT lethal -7.2%, HT1080 IDH1KD tx -8.4%, TDP1 cell CPT 16.4µM*, IL-1B inflam inh -0.7 and TDP1 cell noCPT 20.6µM*.
O=C1c2[nH]nc(-c3ccccc3O)c2C(c2cccc(O)c2)N1Cc1ccncc1 (centres undefined) was read as TDP1 cell CPT -6.3% and TDP1 cell noCPT -11.8%.
`CC(=O)N1c2ccc(S(=O)(=O)NCC3CCC(C(=O)Nc4ccc(F)cc4)CC3)cc2CC1C` (centres undefined) gave TDP1 cell CPT 16.4µM* and TDP1 cell noCPT 16.4µM*.
O=C(NCc1nnc(SCc2ccccc2)n1-c1ccccc1)C12CC3CC(CC(C3)C1)C2 was read as HT1080NT lethal inconclusive, HT1080 IDH1KD tx inconclusive, TDP1 cell CPT 14.6µM*, IL-1B inflam inh inconclusive and TDP1 cell noCPT 18.4µM*.
